Here are results for 53 molecules from ChEMBL document CHEMBL4513216, “Probing the Open Global Health Chemical Diversity Library for Multistage-Active Starting Points for Next-Generation Antimalarials” (ACS Infect Dis, 2020).

The structures appear in SMILES notation. In all, about 68,000 compounds went through this assay and about 2,700 (4%) showed an effect of 50% or more. The full list was thinned out, with strong results kept by preference.

In the experiment the test system is Plasmodium berghei. The experiment is described as follows: Screen against P. berghei liver stage (PbLuc), transformed with Luciferase, at 2uM. Particulars: tested at 2 uM. Type of experiment: functional, HepG2.
As to `O=C(O)CSc1nnc(-c2ccn[nH]2)n1-c1ccccc1C(F)(F)F`, the INHIBITION is listed as -43.98%. With `CN(CC(=O)N1CCC(N(C)c2ccccc2)CC1)c1cnccn1` the figure was -35.47%. Turning to `CN1CCN(C(=O)C2CCCN(c3cccnn3)C2)CC1` (stereo not drawn), the INHIBITION is recorded as 59.49%. For `O=C(NCC1CC1)C1CN(C(=O)c2ccnnc2)CC12CCOCC2` (stereo not drawn), the INHIBITION is 59.59%. In the case of `O=C(Nc1c(N2CCCC2)cccc1N1CCCC1)c1ccccn1`, the INHIBITION stood at 32.26%. With `CC(C)n1c(=O)[nH]c2cn(-c3ccc(Br)cc3)c(=O)n21` the figure was 22.07%. The value for `CN1CCOC(CNCc2ccc(OCc3ccccn3)cc2)C1` (stereo not drawn) was -12.27%; that for `Cc1nn(-c2ccccc2)c(C)c1CNC(=O)NC1CC1` was 28.73%; that for `COc1cccc(CC(=O)N2CCCC2c2nc(C)c(F)c(O)n2)c1` (stereo not drawn) was 52.82%.

Turning to `Cn1cnc(S(=O)(=O)NCC2(O)CCc3ccccc3C2)c1` (stereo not drawn), the INHIBITION worked out at 53.33%. With `CN1CCCC(c2nc3c([nH]2)CC(C)(C)CNC3=O)C1` (stereo not drawn) the figure was -3.25%; with `Nc1cc(N2CCCC(COc3ccc(F)cc3)C2)ncn1` (stereo not drawn), 42.11%. As to `COc1ccccc1CN(C)C(=O)CN1CC(n2nc(C)cc2C)C1`, the INHIBITION amounted to 18.15%. With `Cn1nc(C2CCCN(Cc3cccc(F)c3)C2)c2nccnc21` (stereo not drawn) the figure was -13.37%; with `O=C(NCc1ccco1)N1CCC(n2ccc(C(F)(F)F)n2)CC1`, -43.09%.

As to `COCCN(C)C[C@@H]1CN(C(=O)c2sc3ccccc3c2C)C[C@@H]1CO`, the INHIBITION is given as 25.45%. In the case of `O=C(c1ccccc1F)N1CCN(c2ccc(-n3cccc3)nn2)CC1`, the INHIBITION is reported as -17.9%.

For the molecule `c1ccc(-c2ncc(CNC3CCc4ncnn4C3)cn2)cc1` (stereo not drawn), the INHIBITION is on record as 15.31%. For the molecule `CCc1csc(C2CCCN(C(=O)c3c[nH]c(C)n3)C2)n1` (stereo not drawn), the INHIBITION is reported as 33.91%.

Regarding `Cn1ccnc1C1c2nc[nH]c2CCN1Cc1cccnc1` (stereo not drawn), the INHIBITION is -7.68%. For `CN(C)c1cc(C(=O)N2CCCCC2CNS(C)(=O)=O)ccn1` (stereo not drawn), the INHIBITION was found to be 53.11%.

Turning to `COc1cc(I)c(Cl)cc1C(=O)N(C)C`, the INHIBITION is 32.04%. Regarding `COc1ccc(Cc2ncc3c(n2)CN(C(=O)CO)C3)cc1`, the INHIBITION turned out to be 6.39%. The value for `CCCC(NC(=O)c1cc(C)ccc1O)c1nnn[nH]1` (stereo not drawn) was -7.9%; that for `Cc1cc(C(=O)N2CCCC(Cn3cc(C4CC4)nn3)C2)nc(C)n1` (stereo not drawn) was 15.27%; that for `Cc1cnn(CC(C)NCC(=O)NCCc2cccs2)c1` (stereo not drawn) was -28.18%. Regarding `Cn1nccc1-c1cccc(CC2CCN(S(C)(=O)=O)C2)n1` (stereo not drawn), the INHIBITION is -30.88%.

For the molecule `O=C(CN1CC(n2cccn2)C1)NCCc1c[nH]c2ccccc12`, the INHIBITION was determined as 25.74%. The value for `Cc1nc(CC(=O)N2CCN(CCOc3ccccc3)CC2)cs1` was 65.5%; that for `COCCN1CCC(Nc2c(F)cc(C#N)cc2F)CC1` was -22.01%; that for `COc1cnc(CSc2nnc(C)s2)cc1OCC(=O)NC1CCCC1` was -8.85%. The value for `O=C(C1CC=CC1)N1C[C@H]2CN(Cc3ccncc3)C(=O)[C@H]2C1` was 30.57%; that for `CN(C(=O)C1CCOCC1)[C@@H]1CCC[C@@H](N2CCCC2)[C@@H]1O` was -29.66%; that for `Cc1cnn(CC2CCCN2Cc2cc(C)no2)c1` (stereo not drawn) was -4.43%. Turning to `O=C(c1cnc(O)cc1O)N1CCCC(CCc2ccccc2F)C1` (stereo not drawn), the INHIBITION was 29.41%.

For `CN(C)c1nc(N2CCCC2)nc2c1CCN(Cc1nccn1C)CC2`, the INHIBITION is reported as 55.92%. `CCn1c(CN(C)C)nnc1C1CCN(Cc2ccncc2)CC1`: the INHIBITION was 11.74%. With `CCc1csc(CCNC(=O)CC2CCN(C(C)C)CC2)n1`, the INHIBITION amounted to -2.5%. With `Cc1cc(C)c(C)c(OCCCNC(=O)NC(C)c2nncn2C)c1` (stereo not drawn) the figure was 38.97%; with `NC(=O)C1CN(C(=O)Nc2cc(Cl)cc(Cl)c2)CCO1` (stereo not drawn), 80.56%. The value for `Cc1cc(C)n(CC(C)CNC(=O)NCc2c(C)cc(C)[nH]c2=O)n1` (stereo not drawn) was 10.14%.

Turning to `Cc1cc(C)cc(N(C)S(=O)(=O)c2cc3c(c(C(=O)O)c2)OCCO3)c1`, the INHIBITION is 34.46%. With `CC1CCCN(CCCNC(=O)Cc2csc(-c3ccoc3)n2)C1` (stereo not drawn) the figure was 50.61%; with `CN(Cc1nnc(C2CC2)n1C)C1CCN(CCc2ccncc2)C1` (stereo not drawn), -0.45%.

With `CCC1c2ccsc2CCN1C(=O)NCc1cccnc1N(C)C` (stereo not drawn), the INHIBITION was 8.5%. On to `CC(C)CCN(C)Cn1ncc2cn(-c3ccccc3)nc2c1=O`, for which the INHIBITION is on record as 19.45%. For the molecule `CC(C)n1nc2c(cc1=O)CN(c1ncnc3sccc13)CC2`, the INHIBITION stood at -35.16%. With `CN(Cc1cccc(OCCO)c1)Cc1cccc2ncccc12` the figure was 37.5%. On to `CC[C@@H]1N(Cc2nccs2)CCC[C@]12CCC(=O)N2CCOC`, for which the INHIBITION worked out at 65.26%. As to `CC(C)c1nc(C2CCCN2Cc2ccno2)no1` (stereo not drawn), the INHIBITION came to -9.3%. With `Cc1csc(C2(NCc3csc(C4CC4)n3)CCCC2)n1` the figure was -9.69%.

Take `CCc1nc(CCNS(=O)(=O)c2cccc(C(=O)N(C)CC)c2)cs1`: the INHIBITION is reported as 34.18%.

Turning to `Cc1ncncc1C(=O)N1CCCN(Cc2ncc(Cl)n2C)CC1`, the INHIBITION is given as -16.3%.
